This is an account of results in ChEMBL document CHEMBL1157539, “Thousands of chemical starting points for antimalarial lead identification” (Nature, 2010).

The Inhibition is how much of the control response was suppressed.

The subject of the experiment is Plasmodium falciparum. Description: GSK_TCMDC: Inhibition of Plasmodium falciparum 3D7 in whole red blood cells, using parasite LDH activity as an index of growth. Test compounds present at 2uM. It counts as functional.
Turning to `Cc1ccc2cc(NCCCCCCCCON3C(N)=NC(N)=NC34CCCCC4)ccc2n1`, the Inhibition is listed as 92%.
The molecule `O=C(/C=C/c1ccc(Cl)c(Cl)c1)NCCCCCN1CCC(NC(=O)Nc2ccc(C(F)(F)F)cc2)C1` (stereo not given) showed an Inhibition of 100%.
Next, `O=C(Nc1cccc(-c2nn3ccccc3c2-c2ccnc(Nc3ccc(NCCCN4CCOCC4)c(F)c3)n2)c1)c1c(F)cccc1F`: 100%; `COc1ccc(CCNC(=O)c2ccccc2O)cc1-c1ccc(C(C)(C)C)cc1`: 95%; `CCN(CCCN1CCCC1)c1cc(C)nc(Nc2ccc(Cl)cc2)n1.O=C(O)C(=O)O`: 100%.
Turning to `CS(=O)(=O)CCNc1cc(N2CCc3ncnc(Nc4ccc(OCc5cccc(F)c5)c(Cl)c4)c3C2)ncn1`, the Inhibition is reported as 96%.
As to `NS(=O)(=O)c1ccc(CNC(=O)c2cnc3c(O)cccc3c2Nc2cccc(NC(=O)c3ccc(Cl)c(Cl)c3)c2)cc1.O=C(O)C(F)(F)F`, the Inhibition worked out at 97%.
In turn, `O=C(Nc1ccccc1)N(Cc1cccc(-c2ccc(CNC3CCCC3)cc2)c1)C1CCN(Cc2ccccc2)CC1.O=C(O)C(F)(F)F` returned an Inhibition of 100%.
In turn, `Cc1cc(F)ccc1Oc1nc(Nc2ccc(N3CCOCC3)c(F)c2)nc2c1S(=O)(=O)CCC2.Cl` came in with an Inhibition of 96%.
The result for `O=C(CCc1c[nH]cn1)Nc1cccc(-c2ccc(-c3nc4cc(F)ccc4[nH]3)s2)c1` reads 100%; that for `O=C(Nc1ccc(F)cc1F)NC1CCN(CCCCCNC(=O)C2CC2c2ccc(Cl)c(Cl)c2)CC1` (stereo not given), 100%; that for `Cc1ccccc1C(=O)NC(NC(=S)Nc1ccc([N+](=O)[O-])cc1)C(Cl)(Cl)Cl` (stereo not given), 100%.
With `CCN1CCN(c2cc(C)c3cc(NC(=O)c4cncc(Br)c4)ccc3n2)CC1`, the Inhibition was 97%.
The molecule `COc1ccc(-c2nc3c(N)nc(N)nc3nc2C(C)C)cc1` gave an Inhibition of 96%.
The molecule `COc1c(C2CCN(CCCCNC(=O)c3cc(-c4ccc(Cl)cc4)sc3C)CC2)ccc2c1CCCC2` had an Inhibition of 100%.
Regarding `O=C(/C=C/c1ccc(Cl)c(Cl)c1)N1CCN(C(=O)Nc2cccc(C(F)(F)F)c2)CC1`, the Inhibition is reported as 99%.
In the case of `O=C(O)C(F)(F)F.O=c1ccc2ccc(F)c3c2n1CC3CN1CCC(NCc2ccc(-c3cccc(Cl)c3)nc2)CC1` (stereo not given), the Inhibition came to 96%.
As for `Cc1[nH]cnc1Cc1ccc2c(c1O)c1ccccc1n2C`, the Inhibition is on record as 90%.
The result for `COc1ccc2nccc([C@@H](O)CN3CCC(NC(=O)/C=C/c4ccc5cc(C)[nH]c5c4)CC3)c2c1` reads 97%; that for `Cc1cc(NC2CCN(CC3CCCCC3)CC2)nc(Nc2ccccc2Cl)n1`, 100%; that for `CC12CN3CC(C)(CN(C1)C3c1cc(Br)ccc1O)C2O` (stereo not given), 98%.
`CC(C)c1ccc(C=CC(=O)N2CCC(CCN3CCC(c4c[nH]c5ccccc45)CC3)CC2)cc1` came in with an Inhibition of 93%.
Turning to `O=C(NCc1cccs1)[C@H](Cc1ccccc1)Nc1ccnc(NCC2CCCCC2)n1.O=C(O)C(F)(F)F`, the Inhibition was determined as 83%.
In turn, `COc1ccc(CCN(C)CCOc2ccc(NC(=O)c3cc(SC)cc4c(=O)c5ccccc5[nH]c34)cc2)cc1OC` showed an Inhibition of 87%.
In turn, `COc1cccc(OC(C)(C)c2nc(N[C@@H](C)c3ccccc3)c3cn[nH]c3n2)c1` gave an Inhibition of 89%.
The result for `CCCCCN1CCCN(Cc2cccc(NC(=O)c3ccc(Cl)c(Cl)c3)c2)CC1.O=C(O)C(F)(F)F` reads 89%.
The result for `O=C(Nc1cccc(-c2ccc(-c3nc4ccccc4[nH]3)cc2)c1)Nc1ccc2c(c1)OCO2` reads 90%.
The molecule `O=C(O)C(F)(F)F.Oc1ccc(CCCNc2nc(NCc3ccccc3-c3ccccc3)nc(N3CCNCC3)n2)cc1` had an Inhibition of 94%.
The result for `FC(F)(F)c1ccc2[nH]c(-c3ccc(-c4cccc(CNCc5ccccc5)c4)cc3)nc2c1.O=C(O)C(F)(F)F` reads 100%; that for `Cc1cccc2nc(-c3ccc(-c4ccc(CNCCNC(=O)c5ccnn5C)cc4)cc3)[nH]c12.O=C(O)C(F)(F)F`, 100%.
The result for `Cc1cc(NCCc2ccccc2)nc(N/C(=N/CC(=O)OC(C)(C)C)Nc2ccc(C(F)(F)F)cc2)n1.I` reads 100%; that for `CCCCOc1ccccc1C(=O)NCc1csc(-c2ccccc2)n1`, 93%.
For `COc1ccc2[nH]c(C(=O)Nc3cccc(-c4ccc(CN(C)C)cc4)c3)cc2c1`, the Inhibition was found to be 100%.
Next, `COc1cccc(CN2CCCN(Cc3cccc(NC(=O)c4cc5ccccc5s4)c3)CC2)c1.O=C(O)C(F)(F)F`: 89%.
In turn, `CC(C)Sc1nc2c(c(=O)n1Cc1ccco1)C1(CCCC1)Cc1ccccc1-2` came in with an Inhibition of 98%.
The result for `Cc1nnsc1C(=O)Nc1cccc(-c2ccc(-c3nc4cccc(C)c4[nH]3)s2)c1` reads 100%; that for `Cc1ccc(NC(=O)c2ccc3ncccc3c2)cc1OC1CCN(CCC(C)C)C1.O=C(O)C(F)(F)F` (stereo not given), 98%; that for `CCN(CC)CCNC(=O)c1ccc(NC(=O)c2ccc(-c3cc(NC(=O)CC4CCCC4)ccc3C)cc2)cc1`, 99%.
In turn, `Cc1cc(N/N=C/c2ccccc2[N+](=O)[O-])c2cccc(C)c2n1` had an Inhibition of 99%.
Regarding `CCN(CC)CCOc1ccc(NC(=O)c2oc3ccccc3c2C=Cc2ccccc2)cc1.O=C(O)/C=C/C(=O)O`, the Inhibition was 98%.
